TRAIL sens C8: sensitizes caspase-8 expressing cells to TRAIL | AID 624354 | 1% of 360,000 active | inhibition (viability loss, TRAIL sensitization), % at 10 µM | NB7+C8 cells + TRAIL, ATPlite viability luminescence;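 active means compounds causing at least 50% loss of cell viability in the single-dose screen, relative to plate controls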
SENP8 block-1: blocks the human protease SENP8. inhibition, % at 10 µM. 1.2% of 330,000 active. AID 2540. purified SENP8, Z-RLRGG-aminoluciferin cleavage, luminescence; in the data active means inhibition above about 50%
Target sequence (Q96LD8 whole entry, looked up): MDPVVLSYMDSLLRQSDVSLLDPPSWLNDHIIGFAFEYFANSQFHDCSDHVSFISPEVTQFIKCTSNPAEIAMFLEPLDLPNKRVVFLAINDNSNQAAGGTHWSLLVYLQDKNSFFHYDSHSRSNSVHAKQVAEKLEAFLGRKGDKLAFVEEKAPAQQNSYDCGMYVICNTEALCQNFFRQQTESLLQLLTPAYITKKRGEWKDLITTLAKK
SENP6 inh: SENP6 protease inhibition. Q9GZR1. Recombinant SENP6 catalytic domain, aminoluciferin luminescence. inhibition, % at 10 µM. 1.8% of 330,000 active. AID 2599;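 active means inhibition above about 50% at the single tested dose, limit read from the data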
PPC-1+TRAIL kill: compounds killing PPC-1 cancer cells with TRAIL present (potentiator screen, no TRAIL-free arm) | 0.41% of 220,000 active | cell killing (% activity), % at 4 µM or 5 µM | PPC-1 cells + TRAIL, ATPLite viability luminescence;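 active means cell killing above 50% in the first pass at 4 µM, then a duplicate retest at 5 µM averaging 50% or more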
SENP8 block-2: SENP8 (human) protease inhibition; recombinant SENP8, Nedd8 substrate fluorescence; Q96LD8; inhibition, % at 20 µM; 0.64% of 360,000 active; in the data active means inhibition mostly above about 40%, no sharp cut-off; inactive means mostly below about 27%
SENP7 block: blocks the human protease SENP7 | recombinant SENP7, Z-RLRGG-aminoluciferin luminescence, 40 min | inhibition, % at 5 µM | 1.5% of 330,000 active;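 active means inhibition above about 50% at the single test dose, limit read from the data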
SENP8 confirm: human SENP8 inhibition, confirmed; shares compounds with SENP7 block; Recombinant SENP8, Z-RLRGG-aminoluciferin luminescence, 60 min; inhibition, % at 12.5 µM; 40% of 6,200 active; AID 488912;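 active means mean inhibition across replicates above about 50%, limit read from the data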
SENP6 conf: confirmation of human SENP6 protease inhibitors. shares compounds with SENP7 block. recombinant SENP6, Z-RLRGG-aminoluciferin luminescence. inhibition, % at 12.5 µM. 58% of 6,200 active. AID 488915
SENP7 confirm: confirmation of human SENP7 protease inhibitors. shares compounds with SENP7 block. recombinant SENP7, Z-RLRGG-aminoluciferin luminescence, 40 min. inhibition, % at 12.5 µM. 69% of 6,200 active. AID 488917
Casp3 select: selectivity test for SENP inhibitors: human caspase-3 inhibition. shares compounds with SENP7 block. purified caspase-3, Z-DEVD-aminoluciferin luminescence, 60 min. inhibition, % at 12.5 µM. 60% of 6,200 active;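 active means mean inhibition above about 50%, limit read from the data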
Target sequence (P42574 28-227 limits assumed): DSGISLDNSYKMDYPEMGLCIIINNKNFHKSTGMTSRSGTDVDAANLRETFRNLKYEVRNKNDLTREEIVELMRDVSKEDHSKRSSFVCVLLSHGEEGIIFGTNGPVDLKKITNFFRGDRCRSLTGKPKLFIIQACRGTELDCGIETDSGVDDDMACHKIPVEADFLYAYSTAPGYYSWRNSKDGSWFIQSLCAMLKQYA
Luc interf: interferes with luciferase luminescence in SENP counter-screen | Pre-incubated SENP8/Z-RLRGG-aminoluciferin, luciferase luminescence interference | inhibition, % at 12.5 µM | shares compounds with SENP7 block | 39% of 6,200 active;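 active means mean inhibition above about 50% when retested at one dose, limit read from the data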
Each line names hits and unclear results; the compound was inactive in the other large screens (follow-up assays come after a bar, where shown). A selection: hits, their analogues and other compounds. The true share with any hit is near 3%.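 How the source made its calls, unless noted: active means mean inhibition above about 50% in the one-dose retest (limit read from the data); inactive means the rest.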

COc1cc(OC)c(C2Nc3cccc4cccc(c34)N2)c(OC)c1	SENP6 inh 58 (no result: PPC-1+TRAIL kill) | SENP8 confirm inactive | SENP6 conf inactive | SENP7 confirm inactive | Casp3 select inactive | Luc interf inactive
COC(=O)c1ccc2nc(-c3ccc(C)cc3)c(CC3CCCCC3)n2c1	none (no result: SENP8 block-1, SENP6 inh, PPC-1+TRAIL kill, SENP7 block)
Cc1ccc2c(c1)c(=O)c1c3n2CCN(C(=O)CCl)C3CC1 (stereo unspecified)	SENP6 inh 50 | SENP8 confirm inactive | SENP6 conf 60 | SENP7 confirm inactive | Casp3 select inactive | Luc interf inactive
Cc1nc2sc(C)c(C)c2c(=O)o1	none
COc1ccc(/C=C/c2ccc3cccc(O)c3n2)cc1Br	SENP7 block 62.6 (no result: PPC-1+TRAIL kill) | SENP8 confirm inactive | SENP6 conf inactive | SENP7 confirm inactive | Casp3 select inactive | Luc interf inactive
CCN(CC)S(=O)(=O)c1ccc(N2C(=O)CC2(/C=C/c2ccccc2)C(=O)NC2CCCC2)cc1 (stereo unspecified)	none
Cc1cc(C)n2c(SCC(=O)Nc3ccccc3C#N)nnc2n1	none (no result: PPC-1+TRAIL kill)
O=C(Nc1nc2c(F)cc(F)cc2s1)c1ccco1	SENP8 block-1 74, SENP6 inh 88, SENP7 block 78 (no result: PPC-1+TRAIL kill) | SENP8 confirm 60 | SENP6 conf 88 | SENP7 confirm 96 | Casp3 select 90 | Luc interf inactive
Cc1ccc(C)c(S(=O)(=O)C(C#N)c2nc3ccccc3nc2N2CCCC2)c1 (stereo unspecified)	SENP8 block-1 64.8, SENP6 inh 70.2 | SENP8 confirm inactive | SENP6 conf inactive | SENP7 confirm inactive | Casp3 select inactive | Luc interf inactive
N#CC(C#N)=NNc1ccc([N+](=O)[O-])cc1	SENP8 block-1 74, SENP6 inh 81 | SENP8 confirm inactive | SENP6 conf 82 | SENP7 confirm 93 | Casp3 select 61 | Luc interf 83
Cc1cc(O)c(C=Nc2ccc(N3CCOCC3)cc2)c(C)c1Cl	SENP6 inh 57, SENP7 block 82 (no result: PPC-1+TRAIL kill) | SENP8 confirm inactive | SENP6 conf inactive | SENP7 confirm inactive | Casp3 select inactive | Luc interf inactive
Cc1[nH]n(-c2ccccc2)c(=O)c1C(c1cccc([N+](=O)[O-])c1O)c1c(C)[nH]n(-c2ccccc2)c1=O	none
COc1cccc(C(=O)N=c2sc3c(C)ccc(OC)c3n2C)c1	SENP8 block-1 68, SENP7 block 97 | SENP8 confirm inactive | SENP6 conf inactive | SENP7 confirm inactive | Casp3 select inactive | Luc interf inactive
O=C1NC(=Nc2ccccc2Cl)S/C1=C\c1cccc([N+](=O)[O-])c1O	SENP8 block-1 86.0, SENP6 inh 92.7, SENP8 block-2 47.9 (no result: PPC-1+TRAIL kill) | SENP8 confirm 89.8 | SENP6 conf 92.0 | SENP7 confirm 79.0 | Casp3 select 52.0 | Luc interf 81.2
O=C(CN1C(=O)S/C(=C/C=C/c2ccccc2)C1=O)Nc1ccc(C(=O)O)cc1	none
COc1ccc(-c2csc(Nc3ccccn3)n2)cc1OC	none (no result: PPC-1+TRAIL kill)
Cc1ccc(N(C)S(=O)(=O)c2cccc(C(=O)NCC(c3ccco3)N3CCCC3)c2)cc1 (stereo unspecified)	none (no result: PPC-1+TRAIL kill)
CCCC(=O)Nc1ccc(C(=O)Nc2cccc(OC)c2)cc1	none
COC(=O)c1cc(S(=O)(=O)N2CCN(Cc3ccccc3)CC2)cn1C	none (no result: PPC-1+TRAIL kill)
Nc1c(-c2ccccc2)cnn1-c1cccc(Cl)c1	SENP8 block-1 84.3, SENP6 inh 89.9, SENP7 block 93.9 (no result: PPC-1+TRAIL kill) | SENP8 confirm 89.6 | SENP6 conf 89.5 | SENP7 confirm 99.1 | Casp3 select 87.1 | Luc interf 81.0
CCCCC(=O)OCC(=O)c1ccc(OCC)cc1	SENP6 inh 54.8, SENP7 block 51.3 | SENP8 confirm inactive | SENP6 conf inactive | SENP7 confirm 80.4 | Casp3 select 64.1 | Luc interf inactive
CCOc1ccc(-c2cccc(NC(=O)c3ccc(Br)o3)c2)nn1	none (no result: PPC-1+TRAIL kill)
CCNC(=O)C1(C)CCN(Cc2noc(-c3c(C)noc3C)n2)C1 (stereo unspecified)	none (no result: SENP8 block-1, SENP6 inh, PPC-1+TRAIL kill, SENP7 block)
O=C1CCCCC1Sc1nnc(-c2ccc3c(c2)OCO3)o1 (stereo unspecified)	TRAIL sens C8 53.3, SENP8 block-1 68.2, SENP6 inh 80.4, SENP7 block 73.1 | SENP8 confirm 72.1 | SENP6 conf 72.3 | SENP7 confirm 93.0 | Casp3 select 88.6 | Luc interf 76.9
C/C(=N\NC(=O)c1ccoc1C)c1ccccc1	SENP8 block-1 51.0, SENP6 inh 72.7, SENP7 block 69.4 | SENP8 confirm inactive | SENP6 conf 59.5 | SENP7 confirm 87.3 | Casp3 select 84.4 | Luc interf inactive
COc1ccc2[nH]c3c(c2c1)CCn1c-3nc2ccccc2c1=O	SENP7 block 80 | SENP8 confirm inactive | SENP6 conf inactive | SENP7 confirm inactive | Casp3 select inactive | Luc interf inactive
COCc1ccccc1C1=CC(=O)C[C@H](c2ccc(F)cc2)C1	none (no result: PPC-1+TRAIL kill)
O=[N+]([O-])c1cccnc1NCCc1ccccc1	SENP8 block-1 81, SENP6 inh 95, SENP7 block 88 | SENP8 confirm inactive | SENP6 conf 69 | SENP7 confirm 88 | Casp3 select 72 | Luc interf inactive
O=C1c2ccccc2S(=O)(=O)c2cc(N3CCOCC3)ccc21	TRAIL sens C8 66, SENP6 inh 62, SENP7 block 69 (no result: PPC-1+TRAIL kill) | SENP8 confirm inactive | SENP6 conf inactive | SENP7 confirm inactive | Casp3 select inactive | Luc interf inactive
O=C(Nc1ccccc1)Oc1ccc[nH]c1=O	SENP6 inh 74 | SENP8 confirm inactive | SENP6 conf inactive | SENP7 confirm inactive | Casp3 select inactive | Luc interf inactive
O=C(O)c1ccc(N2C(=O)c3ccccc3C2=O)cc1[N+](=O)[O-]	none (no result: SENP8 block-1, SENP6 inh, PPC-1+TRAIL kill, SENP7 block)
Cc1cccc(C(C)C)c1NC(=O)c1c(-c2ccccc2)noc1C	none (no result: PPC-1+TRAIL kill)
COc1cccc(-n2c(CCn3nc(C)c([N+](=O)[O-])c3C)n[nH]c2=S)c1	none

Screening data: PubChem, Sanford-Burnham Center for Chemical Genomics
